We go through 31 compounds from PubChem BioAssay AID588511 (Johns Hopkins Ion Channel Center, 2011).

Hit rate of the full screen: of about 310,000 compounds, about 3,600 (1.2%) were called active. This is one part of a sample in which actives are shown more often than they occur.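 The calls were made as follows: active = ratio plate-corrected score three or more library SD toward inhibition, starting fluorescence score within five deviations; inactive = the rest.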

Chain of Anoctamin-1 (Mus musculus) (Q8BHY3 whole entry, looked up): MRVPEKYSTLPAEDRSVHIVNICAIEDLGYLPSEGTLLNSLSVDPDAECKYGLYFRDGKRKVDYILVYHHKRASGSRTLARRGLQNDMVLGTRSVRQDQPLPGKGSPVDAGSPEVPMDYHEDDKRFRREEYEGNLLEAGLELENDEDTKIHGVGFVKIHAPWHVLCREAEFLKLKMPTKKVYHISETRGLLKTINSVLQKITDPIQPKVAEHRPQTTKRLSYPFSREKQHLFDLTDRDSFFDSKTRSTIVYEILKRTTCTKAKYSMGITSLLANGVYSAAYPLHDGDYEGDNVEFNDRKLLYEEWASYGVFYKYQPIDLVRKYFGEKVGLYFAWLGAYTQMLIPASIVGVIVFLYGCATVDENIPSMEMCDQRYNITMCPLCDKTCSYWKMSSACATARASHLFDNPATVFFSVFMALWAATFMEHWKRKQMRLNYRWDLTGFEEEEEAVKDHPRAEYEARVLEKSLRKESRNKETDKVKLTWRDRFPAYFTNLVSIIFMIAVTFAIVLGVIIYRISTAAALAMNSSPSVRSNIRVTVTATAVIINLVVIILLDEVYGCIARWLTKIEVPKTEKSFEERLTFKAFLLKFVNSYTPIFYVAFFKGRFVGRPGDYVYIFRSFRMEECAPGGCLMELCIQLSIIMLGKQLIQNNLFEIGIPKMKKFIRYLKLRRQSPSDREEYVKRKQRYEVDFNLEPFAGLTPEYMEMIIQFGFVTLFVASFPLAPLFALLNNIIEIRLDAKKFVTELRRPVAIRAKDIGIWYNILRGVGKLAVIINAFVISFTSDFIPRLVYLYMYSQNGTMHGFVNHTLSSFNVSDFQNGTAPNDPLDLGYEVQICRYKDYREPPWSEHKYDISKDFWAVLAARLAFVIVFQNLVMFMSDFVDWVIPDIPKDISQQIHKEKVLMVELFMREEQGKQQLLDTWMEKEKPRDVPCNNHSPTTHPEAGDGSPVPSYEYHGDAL

The assay concerns the target Anoctamin-1 (Mus musculus) (UniProt Q8BHY3). The assay is described as follows: blockers of mouse ANO1 Ca-activated Cl channel – cell-based, HTS, primary screen (AID 588511).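 As to normalized B-score (activity score, 25-100; higher = stronger inhibition): score derived from kinetic fluorescence span divided by baseline fluorescence per well.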 The note with it: HEK293 TMEM16A/YFP iodide influx fluorescence, ionomycin; at 10 µM.
`CCc1c(C)sc(NC(=O)c2cccs2)c1C(N)=O`: the normalized B-score (activity score, 25-100; higher = stronger inhibition) entry is “inactive”. With `C=CCn1c(SCC(=O)NCc2ccccc2)nnc1-c1cc(Br)ccc1O` the entry was “inactive”.

`O=C(N/N=C/c1cc(Br)c(O)c([N+](=O)[O-])c1)C(O)(c1ccccc1)c1ccccc1`: the normalized B-score (activity score, 25-100; higher = stronger inhibition) entry is “inactive”. With `CCOC(=O)C1CCN(Cc2nnc(-c3cccc(Br)c3)o2)CC1` the entry was “inactive”. `CS(=O)(=O)c1sc(C(=O)NC(=S)Nc2ccc(OC(F)(F)F)cc2)c2c1C=CCC2`: the normalized B-score (activity score, 25-100; higher = stronger inhibition) result was “inactive”. For the compound `Oc1c(Cl)cc(Cl)c(Cl)c1Cc1c(O)c(Cl)cc(Cl)c1Cl`, the normalized B-score (activity score, 25-100; higher = stronger inhibition) is 100 (active).

Consider `Cc1ccc(-n2ncc3c(=O)[nH]cnc32)c(C)c1`, for which the normalized B-score (activity score, 25-100; higher = stronger inhibition) result was “inactive”.

As to `CCCCNC(=O)CSc1nc2n[nH]c(C)c2c(=N)n1-c1cccc(Cl)c1C`, the normalized B-score (activity score, 25-100; higher = stronger inhibition) was 25 (active). The same measure for `O=C(Nc1nnc(S(=O)(=O)N2CCCCCC2)s1)c1cccc(Br)c1`: “inactive”; for `Cc1ccc(-c2c[n+](=O)c3c(n2[O-])CCC3)cc1`: “inactive”; for `CN(c1ccccc1)S(=O)(=O)c1ccc(Cl)c(C(=O)OCC(N)=O)c1`: “inactive”.

As to `COc1cccc(C(=O)NCCS(=O)(=O)NCC2CCCO2)c1` (stereo unspecified), the normalized B-score (activity score, 25-100; higher = stronger inhibition) entry was “inactive”. `O=C(N1CCCCC1)N1CCN(C(=O)N2CCCCC2)CC1`: the normalized B-score (activity score, 25-100; higher = stronger inhibition) entry is “inactive”. Take `CCOC(=O)c1cc(=O)c2ccc(OCc3ccccc3)cc2o1`: the normalized B-score (activity score, 25-100; higher = stronger inhibition) result is “inactive”. With `COc1cccc(C(O)c2nc3ccccc3n2C)c1` (stereo unspecified) the entry was “inactive”; with `Cc1ccc(CNC(=O)C2CCCN2S(=O)(=O)c2ccc3c(c2)C(C)(C)C(=O)N3C)cc1` (stereo unspecified), “inactive”. `CC(=O)NCCc1nc2cc(NC(=O)c3ccccc3)ccc2n1C`: the normalized B-score (activity score, 25-100; higher = stronger inhibition) result is “inactive”.

As for `CCCCCCCCn1c2c(c(=N)c3c1CCC3)CCCC2`, the normalized B-score (activity score, 25-100; higher = stronger inhibition) was 100 (active). `O=C(N/N=C/c1cc(Cl)cc([N+](=O)[O-])c1O)C(O)(c1ccccc1)c1ccccc1`: the normalized B-score (activity score, 25-100; higher = stronger inhibition) was 100 (active). Turning to `COc1ccc(S(=O)(=O)NCCCc2ccccc2)cc1`, the normalized B-score (activity score, 25-100; higher = stronger inhibition) result was “inactive”. With `COc1ccc(C2C(C(C)=O)=C(O)C(=O)N2c2nccs2)cc1` (stereo unspecified) the entry was “inactive”. With `CN(C)c1ccc(-c2nnc(-c3cccnc3)o2)cc1`, the normalized B-score (activity score, 25-100; higher = stronger inhibition) result was “inactive”. For `Nc1nnc2c(C(F)(F)F)nc3ccccc3n12`, the normalized B-score (activity score, 25-100; higher = stronger inhibition) entry was “inactive”. Turning to `Nc1nc(-c2ccccc2)cc(-c2ccccc2)n1`, the normalized B-score (activity score, 25-100; higher = stronger inhibition) entry was “inactive”.

Regarding `CCn1nccc1C(=O)Nc1ccc(Cl)c(Cl)c1`, the normalized B-score (activity score, 25-100; higher = stronger inhibition) result was “inactive”. With `CSc1ccc(C(=O)C2CCCN(C(=O)c3ccc(C)nc3)C2)cc1` (stereo unspecified) the entry was “inactive”; with `O=C(NCCc1ccc2c(c1)OCCO2)c1cc2ccccc2o1`, 100 (active). With `O=C(NC1CCC(O)CC1)c1ccccc1OCc1ccc(F)cc1` (stereo unspecified) the entry was “inactive”.

`Nc1nnc(SCC(=O)OCc2ccc(Cl)c(Cl)c2)s1`: the normalized B-score (activity score, 25-100; higher = stronger inhibition) entry is “inactive”. With `CCCCn1ccnc1C(=O)c1cccc(S(=O)(=O)N2c3ccccc3CC2C)c1` (stereo unspecified) the figure was 25 (active); with `CCCCNC(=O)C1CCC(=O)N1CCc1ccccc1` (stereo unspecified), “inactive”.
